From PubChem BioAssay (EPA / NIEHS)
Several values for one entry are separate records, joined by “and”; a condition that tells them apart may be missing. Identical values can stand only once. Records with an inconclusive call do not appear. Some structures have more than one record in an assay (separate samples or runs), and their calls can disagree. Activity calls are given as the source filed them. Rule for the calls, unless noted: active = hit-call score of the fitted dose curve at least 0.9, where 1 is the maximum; inactive = score below 0.9.

What was measured:
[1] = molecular target: Nucleoli Translocation, AR (gene 367) (UniProt P10275); assay: UPITT_HCI_U2OS_AR_TIF2_Nucleoli_Antagonist: University of Pittsburgh U2OS Androgen Receptor-Transcriptional Intermediary Factor 2 (AR-TIF2) Antagonism High Content Imaging Assay for Nucleoli Translocation (AID 2283997; active = hit-call score of the fitted dose curve at least 0.9, where 1 is the maximum)
Outline: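 Measured quantity was AR-RFP fluorescence localized to nucleoli in engineered U2OS cells also bearing TIF2-GFP, acquired on automated high-content imagers. Primary testing used 20 uM compound; actives were confirmed in triplicate wells.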

[2] = molecular target: Nucleoli Translocation, AR (gene 367) (UniProt P10275); assay: UPITT_HCI_U2OS_AR_TIF2_Nucleoli_Agonist: University of Pittsburgh U2OS Androgen Receptor-Transcriptional Intermediary Factor 2 (AR-TIF2) Agonism High Content Imaging Assay for Nucleoli Translocation (AID 2283998; active = hit-call score of the fitted dose curve at least 0.9, where 1 is the maximum)
Outline: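 High-content images quantify nucleolar accumulation of RFP-fused AR in cells also expressing GFP-TIF2; the endpoint is fitted as signal gain versus DMSO controls across final concentrations of 0.195 to 50 uM.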

[3] = molecular target: Ratio of Nucleoli Translocation and Cytoplasm, AR (gene 367) (UniProt P10275); assay: UPITT_HCI_U2OS_AR_TIF2_Nucleoli_Cytoplasm_Ratio_Agonist: University of Pittsburgh U2OS Androgen Receptor-Transcriptional Intermediary Factor 2 (AR-TIF2) Agonism High Content Imaging Assay for Ratio of Nucleoli Translocation and Cytoplasm (AID 2284000; active = hit-call score of the fitted dose curve at least 0.9, where 1 is the maximum;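 note: hits raise the red nucleolar to cytoplasm ratio above vehicle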)
Outline: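 Read-out first: nucleolar-to-cytoplasm ratio of red (AR-RFP) signal, quantified by high-content imaging in U2OS cells co-expressing TIF2-GFP. Activity is scored as signal increase over DMSO. Single-point screening used 20 uM final (0.2% DMSO).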

[4] = CCTE_Simmons_MITO_basal_resp_rate: CCTE's HepG2 Seahorse XF Respirometric Screening Assay at Basal Respiratory State, Simmons Lab (AID 2284001); conditions: actives raise or lower the signal
Outline: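 HepG2 respirometry; 7-pt titration 125 nM–100 uM final; kinetic OCR at 6 min intervals for 72 min; n=3 biological, technical singles; DMSO baseline, gain or loss fit; fenpyroximate (decrease) and 2,4-DNP (increase) controls.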

[5] = CCTE_Simmons_MITO_max_resp_rate: CCTE's HepG2 Seahorse XF Respirometric Screening Assay at Maximal Respiratory State [uncoupled], Simmons Lab (AID 2284002); conditions: actives raise or lower the signal
Outline: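 Uncoupled (FCCP) respiration of HepG2 cells served as the endpoint, with measurements at 6-minute intervals across a 72-minute run and compounds dosed at 7 concentrations up to 100 uM final.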

[6] = CCTE_Simmons_MITO_inhib_resp_rate: CCTE's HepG2 Seahorse XF Respirometric Screening Assay at Inhibited Respiratory State [full ETC block], Simmons Lab (AID 2284006); conditions: actives raise or lower the signal
Outline: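 HepG2 oxygen consumption was measured by Seahorse XF after compound, FCCP, then rotenone/antimycin A injections. Seven concentrations from 125 nM to 100 uM (final) were tested, with 6-min kinetic reads over 72 minutes. Inhibited-state OCR was fitted bidirectionally against DMSO.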

[7] = CCTE_Shafer_MEA_acute_spike_number: CCTE's Neural Acute Assay for Total Number of Spikes, Shafer Lab (AID 2284008);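 for AC50: curve fitted for decrease in spike count so AC50 reflects inhibitors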
Outline: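 Using an adaptive detector set to 8x rms noise, spikes were counted in 40-min windows before and after compound addition (0.03-40 uM) to rat cortical networks at 37 C; the well-level change from baseline was analysed relative to DMSO.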

[8] = CCTE_Shafer_MEA_acute_firing_rate_mean: CCTE's Neural Acute Assay for Mean Firing Rate, Shafer Lab (AID 2284009);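 note: analyzed for loss of signal so actives lower firing rate relative to DMSO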
Outline: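 Percent change in well-mean firing rate was derived from extracellular spikes detected at 8x rms noise (300-5000 Hz band-pass) before and after a 40-min compound exposure. Cultures were primary rat cortical neurons, tested at 0.03-40 uM.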

[9] = CCTE_Harrill_HTTr_Viability_MCF7: CCTE's 6-hour Cell Viability Assessment for the High-Throughput Transcriptomics (HTTr) Platform, in MCF-7 cells cultured in DMEM + 10% fetal bovine serum, Harrill Lab (AID 2284010)
Outline: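 MCF-7 cells in DMEM + 10% FBS, 384-well, exposed 6 h to an eight-point dilution series. Membrane integrity scored by high-content imaging of propidium iodide exclusion; bidirectional fit versus DMSO.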

[10] = CCTE_Harrill_HTTr_Apoptosis_MCF7: CCTE's 6-hour Apoptosis Assessment for the High-Throughput Transcriptomics (HTTr) Platform, in MCF-7 cells cultured in DMEM + 10% fetal bovine serum, Harrill Lab (AID 2284011)
Outline: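 Apoptosis in MCF-7 cells grown in DMEM with 10% fetal bovine serum was scored after a six hour exposure by high content imaging of caspase-3/7 activation (CellEvent Caspase 3/7 Green), with DMSO serving as negative control and baseline.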

[11] = CCTE_Shafer_MEA_acute_burst_number: CCTE's Neural Acute Assay for Single-Electrode Bursts, Shafer Lab (AID 2284013)
Outline: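 Spontaneous network activity of primary rat cortical neurons was recorded extracellularly on microelectrode arrays at 37 C, with 40-min periods before and during exposure to 0.03-40 uM compound on DIV 13 or 15.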

[12] = CCTE_Shafer_MEA_acute_burst_duration_mean: CCTE's Neural Acute Assay for Mean Burst Duration, Shafer Lab (AID 2284014);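 note: hits are decreases in mean burst duration relative to DMSO controls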
Outline: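 Read-out is the per-well percent change in mean burst duration (first to last spike within a single-electrode burst) between 40-min recordings before and after compound. Cultures were primary rat cortical neurons on MEAs, dosed at 0.03-40 uM on DIV 13 or 15.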

[13] = CCTE_Shafer_MEA_acute_per_burst_spike_number_mean: CCTE's Neural Acute Assay for Average Number of Spikes Per Burst, Shafer Lab (AID 2284015);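 note: hits are decreases in mean spikes per burst versus baseline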
Outline: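 Read-out: percent change in mean spikes per burst, each well's post-exposure 40-min recording versus its own 40-min baseline. Rat cortical cultures, DIV 13 or 15, compounds 0.03-40 uM; DMSO is negative control, loss-of-signal fitting.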

[14] = molecular target: Ratio of Nucleoli Translocation and Cytoplasm, AR (gene 367) (UniProt P10275); assay: UPITT_HCI_U2OS_AR_TIF2_Nucleoli_Cytoplasm_Ratio_Antagonist: University of Pittsburgh U2OS Androgen Receptor-Transcriptional Intermediary Factor 2 (AR-TIF2) Antagonism High Content Imaging Assay for Ratio of Nucleoli Translocation and Cytoplasm (AID 2283999; active = hit-call score of the fitted dose curve at least 0.9, where 1 is the maximum;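 note: antagonists lower the DHT-driven ratio of nucleolar to cytoplasmic red signal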)
Outline: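 U2OS cells co-expressing RFP-tagged human AR and GFP-tagged TIF2, antagonist mode with DHT as baseline. Nucleolar-to-cytoplasmic red fluorescence ratio imaged by high-content microscopy; final compound 20 uM (0.2% DMSO) primary, 0.195–50 uM (0.5% DMSO) concentration-response.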

[15] = CCTE_Harrill_HTTr_CellCount_MCF7: CCTE's Cell Proliferation Assessment for the High-Throughput Transcriptomics (HTTr) Platform, Harrill Lab (AID 2284012; active = hit-call score of the fitted dose curve at least 0.9, where 1 is the maximum;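 note: cells exposed to compound for six hours; intended direction is loss of nuclei count meaning fewer cells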)
Outline: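 MCF7 cells exposed 6 hours to an eight-point dilution series; Hoechst-stained nuclei counted by high-content imaging. Bidirectional curve fitting against DMSO baseline.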

[16] = CCTE_Harrill_HTTr_Apoptosis_DMEM_24hr: (Pilot) CCTE's 24-hour Apoptosis Assessment for the High-Throughput Transcriptomics (HTTr) Platform, in MCF-7 cells cultured in DMEM + 10% fetal bovine serum, Harrill Lab (AID 2283983)
Outline: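 MCF-7 cells in DMEM + 10% FBS, eight-point dilution series, 24 h exposure. Caspase-3/7 activation imaged by high-content imaging with CellEvent Caspase 3/7 Green. Bidirectional curve fitting against DMSO baseline.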

[17] = CCTE_Harrill_HTTr_Apoptosis_PRF_DMEM_6hr: (Pilot) CCTE's 6-hour Apoptosis Assessment for the High-Throughput Transcriptomics (HTTr) Platform, in MCF-7 cells cultured phenol red-free DMEM + 10% charcoal-stripped fetal bovine serum, Harrill Lab (AID 2283984)
Outline: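 MCF-7 cells in phenol red-free DMEM + 10% charcoal-stripped FBS, eight-point dilution series, 6 h exposure. Caspase-3/7 activation imaged by high-content imaging with CellEvent Caspase 3/7 Green; bidirectional fit versus DMSO baseline.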

[18] = CCTE_Harrill_HTTr_Apoptosis_PRF_DMEM_12hr: (Pilot) CCTE's 12-hour Apoptosis Assessment for the High-Throughput Transcriptomics (HTTr) Platform, in MCF-7 cells cultured in phenol red-free DMEM + 10% charcoal-stripped fetal bovine serum, Harrill Lab (AID 2283985)
Outline: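 MCF-7 cells in phenol red-free DMEM with 10% charcoal-stripped FBS, eight-point dilution series, 12 h exposure. Caspase-3/7 activation imaged by high content imaging with CellEvent Green reagent; bidirectional fit vs DMSO.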

[19] = CCTE_Harrill_HTTr_Apoptosis_PRF_DMEM_24hr: (Pilot) CCTE's 24-hour Apoptosis Assessment for the High-Throughput Transcriptomics (HTTr) Platform, in MCF-7 cells cultured in phenol red-free DMEM + 10% charcoal-stripped fetal bovine serum, Harrill Lab (AID 2283986)
Outline: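 MCF-7 cells in phenol red-free DMEM with 10% charcoal-stripped FBS, exposed 24 h across an eight-point dilution series. Caspase-3/7 activation imaged with CellEvent Green by high content imaging; bidirectional fitting against DMSO.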

Measured: AC50

Sequence of Ratio of Nucleoli Translocation and Cytoplasm, AR (gene 367) (P10275 whole entry, looked up): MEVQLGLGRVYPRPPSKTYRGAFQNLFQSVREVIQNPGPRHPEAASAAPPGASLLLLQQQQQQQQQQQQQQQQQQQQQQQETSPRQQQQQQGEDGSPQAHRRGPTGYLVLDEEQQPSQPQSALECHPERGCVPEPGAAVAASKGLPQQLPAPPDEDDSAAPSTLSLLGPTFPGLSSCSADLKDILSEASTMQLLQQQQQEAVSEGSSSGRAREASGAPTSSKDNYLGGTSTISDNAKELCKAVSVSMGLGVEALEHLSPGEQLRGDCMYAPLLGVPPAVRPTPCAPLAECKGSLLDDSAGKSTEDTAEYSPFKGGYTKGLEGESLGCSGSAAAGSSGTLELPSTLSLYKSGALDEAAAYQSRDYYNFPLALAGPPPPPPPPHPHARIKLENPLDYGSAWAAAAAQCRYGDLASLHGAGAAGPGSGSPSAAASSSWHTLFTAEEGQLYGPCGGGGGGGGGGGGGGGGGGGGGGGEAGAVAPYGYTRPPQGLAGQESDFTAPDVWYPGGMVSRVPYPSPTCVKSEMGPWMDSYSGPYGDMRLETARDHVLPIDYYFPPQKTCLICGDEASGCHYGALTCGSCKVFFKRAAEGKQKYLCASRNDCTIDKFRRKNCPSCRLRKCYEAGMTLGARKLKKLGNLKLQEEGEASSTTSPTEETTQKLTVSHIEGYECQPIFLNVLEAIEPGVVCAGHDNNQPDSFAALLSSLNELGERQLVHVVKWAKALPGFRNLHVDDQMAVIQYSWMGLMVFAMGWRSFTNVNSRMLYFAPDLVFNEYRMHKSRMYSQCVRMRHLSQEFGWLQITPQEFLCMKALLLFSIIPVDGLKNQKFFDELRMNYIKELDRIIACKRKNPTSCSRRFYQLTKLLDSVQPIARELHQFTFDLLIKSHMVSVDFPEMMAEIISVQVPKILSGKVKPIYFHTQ
Sequence of Nucleoli Translocation, AR (gene 367) (P10275 whole entry, looked up, the tested form may be a part): as the sequence (P10275 whole entry, looked up) above

O=C(O)CCCOc1ccc(Cl)cc1Cl
active: [4] 32.5 µM
not listed: [14] | [15] | [16] | [17] | [18] | [19]
inactive: all other assays above

C[C@H]1[C@H](c2ccc(Cl)cc2)SC(=O)N1C(=O)NC1CCCCC1
active: [1] 27.4 µM | [7] 13 µM | [8] 13.1 µM | [11] 10.3 µM | [12] 20 µM | [13] 17.2 µM
inactive: [2] | [14] | [3] | [9] | [10]

Oc1ccc(Cl)cc1Cc1ccccc1
inactive: [6] | [9] | [10] | [15] | [12] | [13]
active: [1] 19.1 µM | [2] 13 µM | [14] 7.42 µM | [4] 18.3 µM and 24 µM | [5] 32.8 µM and 41.5 µM | [7] 1.07 µM | [8] 1.08 µM | [11] 0.814 µM

O=C(O)C(F)(F)C(F)(F)C(F)(F)C(F)(F)C(F)(F)C(F)(F)C(F)(F)F
inactive: [16] | [17] | [18] | [19] | [9] | [10] | [15]

Cc1[nH]c(=O)n(C(C)(C)C)c(=O)c1Cl
inactive: [1] | [2] | [3] | [9] | [10] | [15]

CCOC1Oc2ccc(OS(C)(=O)=O)cc2C1(C)C (centres undefined)
active: [4] 33.5 µM | [5] 35.3 µM | [6] 33.9 µM
inactive: [1] | [3] | [9] | [10]

CNC(=O)/C=C(\C)OP(=O)(OC)OC
inactive: [7] | [8] | [9] | [10] | [11] | [12] | [13]

CC(C)OC(=O)Nc1cccc(Cl)c1
active: [7] 10.2 µM
inactive: [8] | [9] | [10] | [11] | [12] | [13]

CN1CSC(=S)N(C)C1
inactive: [9] | [10] | [15]

O=C(NC(=O)c1c(F)cccc1F)Nc1ccc(OC(F)(F)C(F)OC(F)(F)F)c(Cl)c1 (centres undefined)
inactive: [9] | [10] | [15]

COP(=O)(OC)OC=C(Cl)Cl
inactive: [9] | [10]

CC(C)N(C(=O)COc1nnc(C(F)(F)F)s1)c1ccc(F)cc1
active: [7] 5.77 µM and 2.11 µM | [8] 5.77 µM | [13] 1.36 µM
inactive: [8] | [9] | [10] | [11] | [12] | [13]
